Compound activity as filed in PubChem.
DT40 TDP1 CPT – qHTS for Inhibitors of human tyrosyl-DNA phosphodiesterase 1 (TDP1): qHTS in cells in presence of CPT | AID 686979, 2013 | Potency, µM (series often up to 46.2 µM), inactives show top-dose activity change, negative = growth inhibition, actives largely listed as inhibitors | chicken DT40 Tdp1-/-;hTDP1 cells + 20 nM CPT, ATP luminescence, 48 h | 420,000 tested, 12% active; note: potency is the fitted concentration of half-maximal effect; nearly all actives have a fitted effect of over 55% in size
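Chicken DT40 Tdp1-/- cells stably complemented with human TDP1 were seeded at 400 cells/well in medium containing 20 nM camptothecin, exposed to pin-transferred compounds, and grown at 37 °C for at least 48 hr. Viability was read as ATP luminescence.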
DT40 TDP1 no CPT – qHTS for Inhibitors of human tyrosyl-DNA phosphodiesterase 1 (TDP1): qHTS in cells in absence of CPT. 420,000 tested, 15% active. Potency, µM (top dose mostly 46.2 µM), without a hit: at the highest dose activity change, negative = growth inhibition, usual class: inhibitors. AID 686978, 2013. DT40 Tdp1-/- hTDP1 cells, no CPT, ATP luminescence, 48 h; note: potency is the fitted concentration of half-maximal effect; nearly all actives have a fitted effect of over 55% in size
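A cellular qHTS used chicken DT40 cells lacking endogenous Tdp1 but carrying stably transfected human TDP1. Compounds were applied without camptothecin, and cell growth kinetics were judged by ATP-dependent luminescence after ≥48 hr.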
ELG1 repair inh – qHTS screen for small molecules that inhibit ELG1-dependent DNA repair in human embryonic kidney (HEK293T) cells expressing luciferase-tagged ELG1. HEK293T ELG1-luciferase reporter, luminescence, 16 h; DNA damage induced by 5-fluorouridine. Potency, µM (highest dose often 46.1 µM), for the others: at the top dose activity change, negative = inhibition, actives largely listed as inhibitors. 330,000 tested, 2.3% active. AID 504467, 2011; note: potency is the fitted concentration of half-maximal effect; nearly all actives have a fitted effect of over 55% in size
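DMSO vehicle served as the neutral condition. Each well held 2,000 cells given 5-fluorouridine plus compound; after 16 hr at 37 °C/5% CO2, ONE-Glo was added and luciferase measured 30 min later.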
HT1080 IDH1KD tx – qHTS for induction of synthetic lethality in tumor cells producing 2HG: qHTS for the HT-1080-IDH1KD cell line | HT-1080 IDH1 knockdown viability, ATP luminescence, 48 h | Potency, µM (titrated, usually from 46.1 µM), without a hit: at the highest dose activity, negative = toxicity, usual class: cytotoxic | 360,000 tested, 2% active | AID 686971, 2013;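 note: potency is the fitted concentration of half-maximal effect; 0% = DMSO wells and -100% = cell-free medium wells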
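Using the IDH1-knockdown HT-1080 line run in the same batch and compound series as the NT line, viability after 48 h at 37 °C was determined by CellTiter-Glo luminescence and expressed as % activity.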
IL1B secr inh – qHTS for Inhibitors of Inflammasome Signaling: IL-1-beta AlphaLISA Primary Screen | AID 743279, 2014 | activity change, % at 57.5 µM | 360,000 tested, 4.7% active | THP-1 LPS/ATP IL-1B secretion, AlphaLISA, 16 h; active compounds read low; in the data active = activity change below about -50%; inconclusive = mostly about -30% to -49%
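THP-1 cells pretreated 1 hr with compounds (up to 57.5 uM final), then stimulated with LPS (250 ng/mL final) plus ATP (1.25 mM final); secreted IL-1B measured by AlphaLISA after 16 hr, decreased signal indicating inhibition.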
HT1080-NT tox – qHTS for induction of synthetic lethality in tumor cells producing 2HG: qHTS for the HT-1080-NT fibrosarcoma cell line | HT-1080-NT fibrosarcoma viability, CellTiter-Glo ATP luminescence, 48 h | Potency, µM (series often up to 46.1 µM), inactives show at the top dose activity, negative = less viability, usual class: cytotoxic | 360,000 tested, 1.6% active;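 note: NT is the 2HG producing partner of a matched IDH1 knockdown line; potency is the fitted concentration of half-maximal effect; 0% = DMSO-treated cells and -100% = media-only wells without cells; nearly all actives have a fitted effect of over 55% in size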
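Viability by CellTiter-Glo luminescence after 48 h compound exposure at 37C of HT-1080-NT cells (750/well, RPMI, 5% FBS). % activity scaled between DMSO wells and medium-only wells, then curve-fitted and categorized by curve class.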
* marks the source's active call; other numbers are inactive results; i = inactive; ? = inconclusive; . = not tested or not shown; [ ] = dose if it differs, or a comment. Rows were chosen to be rich in hits. Some 19% of all compounds tested hit in one or more screens of this group. Unless noted, calls come from the whole dose curve; as a rule, active = well fitted curve in the direction sought with a large enough effect; inconclusive = small, poorly fitted or top-dose-only effect, or another doubt; inactive = no such curve, though single readings can be large; an effect the other way counts as inactive or inconclusive. Unless noted, % is set by controls: 0 for no effect and ±100 for the full control effect.

SMILES | DT40 TDP1 CPT | DT40 TDP1 no CPT | ELG1 repair inh | HT1080 IDH1KD tx | IL1B secr inh | HT1080-NT tox
O=C(Nc1cc(S(=O)(=O)N2CCOCC2)ccc1Cl)c1cc2ccccc2o1 | ? | ? | ? | -8.7% | -75.3* | 16.1%
CCOC(=O)[C@@H]1[C@H]2COc3ccccc3[C@@H]2N2C(=O)N(c3ccc(Cl)cc3)C(=O)[C@@]12C | -18.5% | -22.2% | -3.9% | -1.2% | -11.3 | -0.4%
Cc1ccc(O)c(N=Cc2ccc(C)s2)c1 | -16.9% | -14.9% | ? | -6.2% | 3.4 | -6.7%
COc1cccc(-c2cnc3c(NC=O)cc(-c4ccccc4)cn23)c1 | 5.17µM* | 5.17µM* | . | 2.59µM* | 88.6 | 5.8µM*
Cc1ccccc1Cn1nnc2c(=O)[nH]c(C3CCN(C(=O)c4ccccc4)CC3)nc21 | -10.6% | -14.0% | . | . | . | .
CN1CC(=O)NC1=N | 9.5% | 13.8% | . | . | . | .
COc1ccc(S(=O)(=O)N2CCCCCC2)cc1C(=O)Nc1cc(C)ccn1 | 20.6µM* | ? | ? | -18.5% | -26.7 | -5.5%[9.24 µM]
O=C(NCCC1=CCCCC1)c1ccc2c(c1)N(Cc1ccc(F)cc1)C(=O)c1ccccc1S2(=O)=O | 20.6µM* | 7.31µM* | . | . | . | .
O=C(c1cnccn1)N1CCC[C@@]2(CCN(Cc3ccccc3)C2)C1 | 10.1% | 23.9% | . | . | . | .
O=C(O)C(Oc1ccc(Cl)cc1)c1ccc(Cl)cc1 (stereo not given) | 6.7% | -12.1% | . | 4.9% | 7.2 | 7.6%
OCCN1CCN(Cc2ccc3c(c2)CN(Cc2cc4ccccc4o2)CCO3)CC1 | 1.2%[9.04 µM] | -21.4% | . | . | . | .
CCc1cccc(C)c1NS(=O)(=O)c1ccc2c(c1)NC(=O)C(C)C(=O)N2 (stereo not given) | ? | -3.9% | . | . | . | .
CC(C)(C)c1ccc(-c2ccc3c(c2)S(=O)(=O)c2ccccc2C3=O)cc1 | ? | 23.1µM* | . | -0.9% | 15.8 | 2.4%
O=C(c1nc(-c2ccccc2)n(-c2ccccc2)n1)N1CCN(S(=O)(=O)c2ccccc2)CC1 | -29.7% | ? | 18.4µM* | -0.1% | -28.7 | -8.4%
COc1cc([N+](=O)[O-])ccc1NC(=O)CC1SC(=Nc2ccc(F)cc2)N(CCC2=CCCCC2)C1=O (stereo not given) | 16.4µM* | 14.6µM* | -7.3% | -3.5% | -4.0 | -1.4%
O=C(O)CC1c2ccccc2C=Cc2ccccc21 | -3.7% | 0.6% | 5.9% | -1.3% | 36.9 | 4.0%
O=C(CSc1nc2ccccc2c2nc3ccccc3n12)NCc1ccco1 | 25.9µM* | 23.1µM* | 3.4% | -20.7% | -4.4 | -22.2%
COc1ccc(CCN2C(=O)N(c3cccc(C)c3)C(=O)C2CC(=O)Nc2ccccc2)cc1OC (stereo not given) | 23.1µM* | ? | . | . | . | .
OC[C@@H]1CN(Cc2ccc(-c3ccccc3)cc2)C[C@H](n2cnc3c(N4CCOCC4)ncnc32)O1 | ? | ? | . | 20.6µM* | -27.1 | 18.4µM*
COC(=O)c1c(NC(=O)Cc2cccs2)sc2c1CCC(C)C2 (stereo not given) | ? | ? | ? | 8.4% | -83.4* | -8.2%
CN(C)c1nc(N/N=C/c2ccccc2O)nc(Nc2ccc(F)cc2)n1 | 2.31µM* | 0.581µM* | ? | 13µM* | 86.7 | ?
CC1(C)Cc2c(C#N)c(SCCC#N)nc(N3CCOCC3)c2CO1 | 5.8% | -7.6% | -7.2% | 14.4% | 34.4 | 1.7%
Cc1ccc(NCC(=O)N/N=C/c2cccc(Oc3ccccc3)c2)cc1 | ? | ? | -6.3% | -12.9% | -77.1* | -13.0%
COc1ccccc1N1CCN(c2ccc(-c3nc(-c4ccccc4)no3)cc2[N+](=O)[O-])CC1 | 11.6µM* | 9.2µM* | . | . | . | .
O=C(O)c1cn(C2CC2)c2cc(N3CCN(S(=O)(=O)c4ccc5c(c4)OCCO5)CC3)c(F)cc2c1=O | 14.6µM* | 14.6µM* | ? | ? | 32.3 | ?
SMILES | DT40 TDP1 CPT | DT40 TDP1 no CPT | ELG1 repair inh | HT1080 IDH1KD tx | IL1B secr inh | HT1080-NT tox
O=C(COC(=O)CNC(=O)c1ccccc1)Nc1nnc(-c2ccccc2)o1 | -27.5% | 10.1% | ? | -2.6% | -9.5 | -2.2%
Cc1ccc(Cc2nnc3n(-c4ccccc4)nc(C(=O)c4ccccc4)n3c2=O)cc1 | ? | ? | 20.6µM* | -27.7% | -4.1 | -1.3%
CCN(C(=O)CN1C(=O)S/C(=C\C=C\c2ccccc2)C1=O)C1CCS(=O)(=O)C1 (stereo not given) | 1.84µM* | 1.46µM* | 0.9% | 0.0% | -26.4 | 0.9%
Cc1ccc(S(=O)(=O)N(C)c2ccc(C(=O)Nc3cccc(C)n3)cc2)cc1 | ? | ? | -20.4% | -13.4% | i | 1.5%
COc1cccc(Cc2nc3ccccc3nc2SCC(=O)Nc2ccccc2F)c1 | 20.2% | -16.0% | . | . | . | .
COc1ccc(CCN2C(=O)N(c3ccc(C)cc3)C(=O)C2CC(=O)Nc2ccc(OC)cc2)cc1 (stereo not given) | 20.6µM* | ? | . | . | . | .
Cc1nc2cccnc2n1-c1cccc(C(=O)NCCN(C)C)c1 | -5.3% | -2.5% | . | . | . | .
COc1ccc2c(c1)c(C(C)=O)c(C)n2CCc1ccc(OC)c(OC)c1 | -2.6% | -13.4% | 1.0% | 0.7% | -3.8 | 3.8%
COc1ccc(N=C2SCC(c3ccccc3)=NN2C)cc1 | ? | ? | ? | -5.6% | -8.0 | -8.1%
Cc1cc(OCC(=O)Nc2sc3c(c2C#N)CC(C)(C)NC3(C)C)c(C(C)C)cc1Cl | ? | 16.4µM* | -0.7% | -3.1% | 7.2 | -3.2%
CCn1c(-c2cccnc2)nc2cc(NC(=O)COC)cc(C(=O)N3CC[C@@H]4CCCC[C@H]4C3)c21 | 10.2% | -29.5% | . | . | . | .
COCCN1CCN(c2c(C)c(C)nc3cc(-c4cccc(OC)c4)nn23)CC1 | ? | ? | . | -7.6% | -3.4 | -17.6%
O=C(c1ccc(S(=O)(=O)c2ccc(F)cc2)c([N+](=O)[O-])c1)N1CCCCCC1 | 3.26µM* | 2.31µM* | ? | ? | -103.0* | -21.1%
Cc1ccc(C)c(NC(=O)Cn2nnc(C(=O)NCc3cccs3)c2N)c1 | ? | ? | ? | 23.1µM* | 22.2 | ?
Cc1nc(C)n(CC(O)COc2ccc3c(c2)CCC3)n1 (stereo not given) | -3.9% | -11.7% | 12.8% | 0.5% | 24.5 | 0.0%
